# PubChem BioAssay (EPA / NIEHS)
# Inconclusive results are not listed. Calls of active or inactive are those of the source. The calls were made as follows, unless noted: active = hit-call score of the fitted dose curve at least 0.9, where 1 is the maximum; inactive = score below 0.9.
# Assays:
# [1] = ATG_NFI_CIS: Attagene CIS-FACTORIAL HepG2 Assay for human Nuclear Factor I (NFI) (AID 2282989); details: HepG2 cis-regulatory reporter, NFI response element transcription; actives raise or lower the signal
# Method in brief: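 Read-out: reporter mRNA via RT-PCR plus capillary electrophoresis with fluorescence detection. Transiently transfected HepG2 (endogenous TF activity on cis promoters), 24 h compound exposure; gain or loss of signal fitted against DMSO.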
# [2] = biological target: Myc proto-oncogene protein (Homo sapiens) (UniProt P01106); experiment: ATG_Myc_CIS: Attagene CIS-FACTORIAL HepG2 Assay for human Myelocytomatosis (Myc) Proto-Oncogene Transcription Factor (AID 2282990); details: HepG2, Attagene cis-reporter transcription factor activity; actives raise or lower the signal
# Method in brief: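 DMSO-normalised, bidirectionally fitted reporter mRNA signal. HepG2 cells transfected with cis reporter constructs, treated 24 h; transcripts detected by RT-PCR, 6-FAM primer extension and CE.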
# [3] = ATG_NRF2_ARE_CIS: Attagene CIS-FACTORIAL HepG2 Assay for human Nuclear Factor Erythroid 2 Related Factor 2 (NFR2) response to Antioxidant Response Elements (ARE) (AID 2282992); details: HepG2 Attagene ARE/NRF2 reporter, transcription factor activity; actives raise or lower the signal;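 as to AC50: reporter mRNA level measured by RT-PCR and capillary electrophoresis fluorescence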
# Method in brief: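 Endogenous transcription factor activity in human liver HepG2 cells is tracked via a cis-element-driven reporter within a multiplexed set. mRNA induction is read by RT-PCR and capillary electrophoresis after 24 h, with DMSO as baseline.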
# [4] = ATG_Oct_MLP_CIS: Attagene CIS-FACTORIAL HepG2 Assay for human Octamer-Binding Transcription Factor (Oct) (AID 2282993); details: HepG2 Attagene cis-factorial Oct reporter, mRNA; actives raise or lower the signal
# Method in brief: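 Read-out: reporter mRNA via RT-PCR plus capillary electrophoresis of 6-FAM-labelled fragments. Transiently transfected HepG2, 24 h exposure, endogenous TF activity on cis elements. Gain or loss of signal fitted relative to DMSO.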
# [5] = biological target: Cellular tumor antigen p53 (Homo sapiens) (UniProt P04637); experiment: ATG_p53_CIS: Attagene CIS-FACTORIAL HepG2 Assay for human p53 Transcription Factor (AID 2282994); details: HepG2 p53 cis-element reporter, Attagene mRNA; actives raise or lower the signal
# Method in brief: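 Steps: transfect HepG2 with multiplexed cis reporter constructs; dose chemicals 24 h; extract RNA, reverse-transcribe, PCR-amplify reporter sequences; FAM-label, HpaI-digest, resolve fragments by CE. Activity fitted both directions relative to DMSO.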
# [6] = biological target: human Peroxisome Proliferator-activated Receptor alpha (PPARa), PPARA (gene 5465) (UniProt Q07869); experiment: ATG_PPARa_TRANS: Attagene TRANS-FACTORIAL HepG2 Assay for human Peroxisome Proliferator-activated Receptor alpha (PPARa) (AID 2283001; active = hit-call score of the fitted dose curve at least 0.9, where 1 is the maximum;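 as to AC50: potency for gain of reporter signal over DMSO so agonist or activator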)
# Method in brief: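 Exposure: 24 h, transiently transfected HepG2 cells. Endpoint: GAL4-UAS reporter mRNA, RT-PCR with capillary electrophoresis fluorescence. Baseline: DMSO; increases fitted.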
# [7] = biological target: Peroxisome proliferator-activated receptor gamma (Homo sapiens) (UniProt P37231); experiment: ATG_PPARg_TRANS: Attagene TRANS-FACTORIAL HepG2 Assay for human Peroxisome Proliferator-activated Receptor-gamma (PPARg) (AID 2283007; active = hit-call score of the fitted dose curve at least 0.9, where 1 is the maximum)
# Method in brief: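 Multiplexed reporter transcription units in HepG2, 24 h dosing, reporter transcripts quantified by fluorescent RT-PCR and capillary electrophoresis. Increase over DMSO scored.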
# [8] = biological target: Nuclear receptor subfamily 1 group I member 2 (Homo sapiens) (UniProt O75469); experiment: ATG_PXR_TRANS: Attagene TRANS-FACTORIAL HepG2 Assay for human Pregnane X Receptor (PXR) (AID 2283008; active = hit-call score of the fitted dose curve at least 0.9, where 1 is the maximum)
# Method in brief: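 HepG2 transfected (FuGene 6) with GAL4-UAS reporter units + PXR-Gal4 chimera; dosed 24 h. Total RNA → oligo(dT) RT → PCR → 6-FAM primer extension → HpaI cut → CE. Gain-of-signal vs DMSO.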
# [9] = biological target: human Peroxisome Proliferator-activated Receptor delta (PPARd), PPARD (gene 5467) (UniProt Q03181); experiment: ATG_PPARd_TRANS: Attagene TRANS-FACTORIAL HepG2 Assay for human Peroxisome Proliferator-activated Receptor delta (PPARd) (AID 2283002; active = hit-call score of the fitted dose curve at least 0.9, where 1 is the maximum)
# Method in brief: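 Measured quantity: GAL4-UAS reporter transcript induction in HepG2 after 24 h chemical dosing, with NR-Gal4 chimeras supplied by transient transfection. Detection by RT-PCR and capillary electrophoresis; upward fit against DMSO.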
# [10] = biological target: human Retinoic Acid Receptor beta (RARb), RARB (gene 5915) (UniProt P10826); experiment: ATG_RARb_TRANS: Attagene TRANS-FACTORIAL HepG2 Assay for human Retinoic Acid Receptor beta (AID 2283004; active = hit-call score of the fitted dose curve at least 0.9, where 1 is the maximum)
# Method in brief: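 Readout is reporter mRNA induction: RNA reverse-transcribed, PCR-amplified, FAM-labelled, HpaI-cut and resolved by capillary electrophoresis. Transiently transfected HepG2 cells carrying exogenous NR–Gal4 chimeras were dosed for 24 h; activity fitted upward relative to DMSO.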
# [11] = biological target: Retinoic acid receptor alpha (Homo sapiens) (UniProt P10276); experiment: ATG_RARa_TRANS: Attagene TRANS-FACTORIAL HepG2 Assay for human Retinoic Acid Receptor alpha (RARa) (AID 2283005; active = hit-call score of the fitted dose curve at least 0.9, where 1 is the maximum)
# Method in brief: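 HepG2 cells transiently transfected with multiple reporter units expressing chimeric RARα-GAL4 fusion, with GAL4-UAS-driven reporters. After 24 h compound exposure, reporter mRNA induction quantified by RT-PCR and capillary electrophoresis with fluorescent labeling; gain-of-signal fitted relative to DMSO control.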
# [12] = biological target: human Retinoic Acid Receptor gamma (RARg), RARG (gene 5916) (UniProt P13631); experiment: ATG_RARg_TRANS: Attagene TRANS-FACTORIAL HepG2 Assay for human Retinoic Acid Receptor gamma (RARg) (AID 2283009; active = hit-call score of the fitted dose curve at least 0.9, where 1 is the maximum)
# Method in brief: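 Readout: reporter transcript levels via RT-PCR, 6-FAM primer-extension labelling, HpaI digestion and capillary electrophoresis. Cells: HepG2 carrying transfected RARg-GAL4 chimera plus UAS reporter set. Dosing 24 h; DMSO negative control.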
# [13] = biological target: human RAR-related Orphan Receptor beta (RORb), RORB (gene 6096) (UniProt Q92753); experiment: ATG_RORb_TRANS: Attagene TRANS-FACTORIAL HepG2 Assay for human RAR-related Orphan Receptor beta (RORb) (AID 2283010; active = hit-call score of the fitted dose curve at least 0.9, where 1 is the maximum)
# Method in brief: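 HepG2, transient MRTU transfection (GAL4-UAS reporters, exogenous NR-Gal4 chimeras); 24 h compound exposure; total RNA → RT-PCR → 6-FAM primer extension → HpaI digest → CE fluorescence. Positive direction vs DMSO baseline.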
# [14] = BSK_3C_uPAR: BioMAP Diversity Plus: 3C Assay for Urokinase-type plasminogen activator receptor (uPAR) Biomarker Activity (AID 2282998); details: BioMAP 3C HUVEC, uPAR biomarker ELISA; actives raise or lower the signal
# Method in brief: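 HUVEC primary cells; 24 h post-dose; uPAR by ELISA; gain or loss of signal fitted bidirectionally vs DMSO baseline.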
# [15] = BSK_3C_VCAM1: BioMAP Diversity Plus: 3C Assay for Vascular cell adhesion molecule 1 (VCAM1) Biomarker Activity (AID 2282999); details: BioMAP 3C HUVEC, VCAM1 ELISA, cytokine-stimulated; actives raise or lower the signal
# Method in brief: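 Vascular primary endothelium (human umbilical vein) was exposed to chemicals and assayed 24 h later. VCAM-1 levels came from ELISA, with DMSO serving as baseline for bidirectional fitting.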
# [16] = BSK_4H_Eotaxin3: BioMAP Diversity Plus: 4H Assay for Eotaxin 3 Biomarker Activity (AID 2283000); details: primary human endothelial cells (HUVEC); actives raise or lower the signal;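 as to outcome: CCL26 protein level quantified by ELISA in parallel with SRB cytotoxicity check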
# Method in brief: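 Readout is Eotaxin-3 (CCL26) level by ELISA in primary human umbilical vein endothelial cells harvested 24 h after chemical exposure; activity fitted in both directions against DMSO control.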
# [17] = read-out: Intercellular Adhesion Molecule 1 (ICAM1), ICAM1 (gene 3383); experiment: BSK_3C_ICAM1: BioMAP Diversity Plus: 3C Assay for Intercellular Adhesion Molecule 1 (ICAM1) Biomarker Activity (AID 2283003); details: primary human endothelial cells (HUVEC); actives raise or lower the signal
# Method in brief: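 ELISA read-out of ICAM-1; HUVEC (primary human), 3C system, 24 h post-dosing; bidirectional fit vs DMSO baseline.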
# [18] = BSK_3C_Proliferation: Cell Proliferation Assessment in the BioMAP Diversity Plus: 3C Assay (AID 2283006); details: primary human endothelial cells (HUVEC);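 as to AC50: potency may reflect either rise or fall in cell number versus DMSO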
# Method in brief: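 HUVEC, sub-confluent; 48 h chemical exposure; 10% TCA fix, 0.1% SRB stain, A560 total protein. Gain or loss of signal fitted both directions vs DMSO control.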
# Chain of human Peroxisome Proliferator-activated Receptor delta (PPARd), PPARD (gene 5467) (Q03181 whole entry, looked up, the tested form may be a part): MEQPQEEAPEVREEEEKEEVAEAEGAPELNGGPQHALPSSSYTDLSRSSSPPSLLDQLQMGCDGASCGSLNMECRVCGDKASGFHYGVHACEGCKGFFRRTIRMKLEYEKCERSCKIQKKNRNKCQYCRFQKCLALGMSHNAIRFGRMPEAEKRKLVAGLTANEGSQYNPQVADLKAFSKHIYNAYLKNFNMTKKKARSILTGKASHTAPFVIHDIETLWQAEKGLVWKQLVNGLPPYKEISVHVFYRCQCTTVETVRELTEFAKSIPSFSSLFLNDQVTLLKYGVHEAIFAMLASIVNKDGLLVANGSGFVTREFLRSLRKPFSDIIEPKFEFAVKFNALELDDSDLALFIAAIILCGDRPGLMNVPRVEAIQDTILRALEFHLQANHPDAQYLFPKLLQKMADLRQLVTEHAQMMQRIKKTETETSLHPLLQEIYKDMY
# Chain of Nuclear receptor subfamily 1 group I member 2 (Homo sapiens) (O75469 whole entry, looked up, the tested form may be a part): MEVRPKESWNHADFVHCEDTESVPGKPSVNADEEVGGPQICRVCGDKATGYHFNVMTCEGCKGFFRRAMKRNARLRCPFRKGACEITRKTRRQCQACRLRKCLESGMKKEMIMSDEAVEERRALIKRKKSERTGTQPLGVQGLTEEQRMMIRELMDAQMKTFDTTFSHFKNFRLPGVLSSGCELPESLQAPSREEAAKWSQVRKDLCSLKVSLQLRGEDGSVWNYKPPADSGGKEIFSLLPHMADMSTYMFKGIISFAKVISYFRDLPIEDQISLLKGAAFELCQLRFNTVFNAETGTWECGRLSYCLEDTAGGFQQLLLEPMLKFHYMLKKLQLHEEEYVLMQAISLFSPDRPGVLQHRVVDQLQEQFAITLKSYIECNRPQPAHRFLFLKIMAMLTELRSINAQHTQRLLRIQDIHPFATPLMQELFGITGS
# Chain of Cellular tumor antigen p53 (Homo sapiens) (P04637 whole entry, looked up, the tested form may be a part): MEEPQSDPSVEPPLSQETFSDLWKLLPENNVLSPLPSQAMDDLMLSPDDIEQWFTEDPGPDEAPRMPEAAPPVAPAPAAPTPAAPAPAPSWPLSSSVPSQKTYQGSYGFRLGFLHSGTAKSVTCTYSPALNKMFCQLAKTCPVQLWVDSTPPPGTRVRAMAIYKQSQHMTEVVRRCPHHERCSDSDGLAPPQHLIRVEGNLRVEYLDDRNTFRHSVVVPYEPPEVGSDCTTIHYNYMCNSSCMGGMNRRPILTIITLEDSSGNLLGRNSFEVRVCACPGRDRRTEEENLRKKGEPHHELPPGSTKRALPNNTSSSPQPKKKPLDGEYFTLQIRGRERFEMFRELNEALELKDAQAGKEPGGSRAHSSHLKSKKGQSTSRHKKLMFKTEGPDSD
# Chain of Myc proto-oncogene protein (Homo sapiens) (P01106 whole entry, looked up): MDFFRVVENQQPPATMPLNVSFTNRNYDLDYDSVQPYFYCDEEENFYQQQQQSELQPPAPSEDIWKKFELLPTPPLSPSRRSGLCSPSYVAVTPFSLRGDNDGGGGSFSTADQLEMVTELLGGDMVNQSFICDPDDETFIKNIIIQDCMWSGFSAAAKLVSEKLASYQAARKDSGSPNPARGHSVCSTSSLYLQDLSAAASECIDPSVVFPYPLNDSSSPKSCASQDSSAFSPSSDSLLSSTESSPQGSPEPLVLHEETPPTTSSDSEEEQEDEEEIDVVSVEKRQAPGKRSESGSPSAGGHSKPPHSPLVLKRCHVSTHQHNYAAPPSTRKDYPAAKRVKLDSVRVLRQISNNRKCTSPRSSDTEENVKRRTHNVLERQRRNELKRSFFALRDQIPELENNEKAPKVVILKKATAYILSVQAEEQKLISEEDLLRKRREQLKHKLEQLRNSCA
# Chain of human Peroxisome Proliferator-activated Receptor alpha (PPARa), PPARA (gene 5465) (Q07869 whole entry, looked up, the tested form may be a part): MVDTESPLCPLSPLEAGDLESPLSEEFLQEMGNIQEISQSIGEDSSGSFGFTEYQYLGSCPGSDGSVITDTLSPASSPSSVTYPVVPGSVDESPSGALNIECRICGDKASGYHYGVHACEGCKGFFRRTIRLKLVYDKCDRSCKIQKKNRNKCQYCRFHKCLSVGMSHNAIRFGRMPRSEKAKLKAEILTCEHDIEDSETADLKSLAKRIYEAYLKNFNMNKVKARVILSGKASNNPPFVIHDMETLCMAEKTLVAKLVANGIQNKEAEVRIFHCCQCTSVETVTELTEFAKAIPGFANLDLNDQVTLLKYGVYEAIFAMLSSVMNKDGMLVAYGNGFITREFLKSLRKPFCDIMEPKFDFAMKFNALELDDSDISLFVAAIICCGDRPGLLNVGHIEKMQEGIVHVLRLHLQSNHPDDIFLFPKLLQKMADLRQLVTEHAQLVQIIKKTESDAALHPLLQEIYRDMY
# Chain of Peroxisome proliferator-activated receptor gamma (Homo sapiens) (P37231 whole entry, looked up): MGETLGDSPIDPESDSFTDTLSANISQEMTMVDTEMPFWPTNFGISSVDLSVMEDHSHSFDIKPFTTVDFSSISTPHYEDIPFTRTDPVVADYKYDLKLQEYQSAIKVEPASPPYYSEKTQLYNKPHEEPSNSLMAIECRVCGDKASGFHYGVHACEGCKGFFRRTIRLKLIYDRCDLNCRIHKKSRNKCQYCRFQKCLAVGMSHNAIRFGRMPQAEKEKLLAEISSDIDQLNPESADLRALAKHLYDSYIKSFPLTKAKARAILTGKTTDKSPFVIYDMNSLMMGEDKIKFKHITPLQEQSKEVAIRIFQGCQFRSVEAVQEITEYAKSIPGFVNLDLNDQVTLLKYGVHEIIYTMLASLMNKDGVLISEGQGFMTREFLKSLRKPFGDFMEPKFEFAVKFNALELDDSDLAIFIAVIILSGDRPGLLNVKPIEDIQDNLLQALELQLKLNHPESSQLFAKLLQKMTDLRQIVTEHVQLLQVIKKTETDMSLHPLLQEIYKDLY
# Chain of human RAR-related Orphan Receptor beta (RORb), RORB (gene 6096) (Q92753 whole entry, looked up, the tested form may be a part): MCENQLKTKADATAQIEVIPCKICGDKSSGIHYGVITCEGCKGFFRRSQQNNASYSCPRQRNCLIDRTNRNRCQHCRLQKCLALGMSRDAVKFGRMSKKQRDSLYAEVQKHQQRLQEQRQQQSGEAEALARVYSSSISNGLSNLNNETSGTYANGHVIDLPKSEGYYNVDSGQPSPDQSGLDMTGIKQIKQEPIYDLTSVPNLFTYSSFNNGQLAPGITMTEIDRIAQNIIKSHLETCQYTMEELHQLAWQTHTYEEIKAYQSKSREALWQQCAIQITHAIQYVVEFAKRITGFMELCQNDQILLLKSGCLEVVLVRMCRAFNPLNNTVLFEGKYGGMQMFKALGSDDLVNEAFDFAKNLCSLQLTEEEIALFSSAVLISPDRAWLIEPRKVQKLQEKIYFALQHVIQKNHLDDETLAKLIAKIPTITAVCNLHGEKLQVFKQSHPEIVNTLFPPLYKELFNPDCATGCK
# Chain of human Retinoic Acid Receptor beta (RARb), RARB (gene 5915) (P10826 whole entry, looked up, the tested form may be a part): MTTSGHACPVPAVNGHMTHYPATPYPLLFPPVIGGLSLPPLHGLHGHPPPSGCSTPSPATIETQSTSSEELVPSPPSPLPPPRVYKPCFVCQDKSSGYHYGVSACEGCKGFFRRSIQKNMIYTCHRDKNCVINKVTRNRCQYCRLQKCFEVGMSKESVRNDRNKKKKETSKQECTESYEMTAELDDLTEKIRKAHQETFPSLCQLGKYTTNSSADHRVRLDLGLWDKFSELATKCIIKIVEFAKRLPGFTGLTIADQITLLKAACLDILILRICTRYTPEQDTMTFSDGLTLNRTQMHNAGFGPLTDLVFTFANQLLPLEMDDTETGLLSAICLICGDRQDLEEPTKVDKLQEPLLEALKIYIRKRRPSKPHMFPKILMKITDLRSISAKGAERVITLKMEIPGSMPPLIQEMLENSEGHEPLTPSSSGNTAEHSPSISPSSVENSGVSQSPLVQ
# Chain of Retinoic acid receptor alpha (Homo sapiens) (P10276 whole entry, looked up, the tested form may be a part): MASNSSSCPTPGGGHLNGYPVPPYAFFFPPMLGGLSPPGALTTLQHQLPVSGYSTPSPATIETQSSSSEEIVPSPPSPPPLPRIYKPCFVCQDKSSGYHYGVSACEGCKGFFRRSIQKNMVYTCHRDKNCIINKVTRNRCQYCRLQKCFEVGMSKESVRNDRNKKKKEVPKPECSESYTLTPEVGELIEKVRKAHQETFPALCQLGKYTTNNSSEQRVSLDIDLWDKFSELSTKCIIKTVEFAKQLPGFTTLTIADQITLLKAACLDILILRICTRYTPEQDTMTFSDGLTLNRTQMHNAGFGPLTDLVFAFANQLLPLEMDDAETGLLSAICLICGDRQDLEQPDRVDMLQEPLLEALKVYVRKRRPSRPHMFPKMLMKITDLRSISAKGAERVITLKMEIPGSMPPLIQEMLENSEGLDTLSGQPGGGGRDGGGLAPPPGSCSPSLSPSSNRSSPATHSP
# Chain of human Retinoic Acid Receptor gamma (RARg), RARG (gene 5916) (P13631 whole entry, looked up, the tested form may be a part): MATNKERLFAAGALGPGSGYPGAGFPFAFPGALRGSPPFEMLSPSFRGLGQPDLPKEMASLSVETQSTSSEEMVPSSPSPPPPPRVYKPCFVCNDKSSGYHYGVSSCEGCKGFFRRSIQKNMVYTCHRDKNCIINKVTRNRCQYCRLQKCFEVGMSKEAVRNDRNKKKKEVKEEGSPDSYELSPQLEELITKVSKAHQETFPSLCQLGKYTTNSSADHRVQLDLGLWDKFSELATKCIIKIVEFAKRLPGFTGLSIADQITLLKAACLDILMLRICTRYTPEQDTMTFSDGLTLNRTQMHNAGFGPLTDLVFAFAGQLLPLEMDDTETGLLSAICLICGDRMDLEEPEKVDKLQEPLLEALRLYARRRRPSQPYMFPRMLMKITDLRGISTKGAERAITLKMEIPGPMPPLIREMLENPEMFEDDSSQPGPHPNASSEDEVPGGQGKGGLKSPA
smiles,measurement,setting,value
CCCCCC(=O)OCCc1ccccc1,outcome,[1],inactive
same,outcome,[2],inactive
same,outcome,[3],inactive
same,outcome,[4],inactive
same,outcome,[5],inactive
same,outcome,[6],inactive
same,outcome,[7],inactive
same,outcome,[8],inactive
CCCCCC(CO)CCC (centres undefined),outcome,[1],inactive
same,outcome,[2],inactive
same,outcome,[3],inactive
same,outcome,[4],inactive
same,outcome,[5],inactive
same,outcome,[6],inactive
same,outcome,[9],inactive
same,outcome,[10],inactive
same,outcome,[11],inactive
same,outcome,[8],inactive
same,outcome,[12],inactive
same,outcome,[13],inactive
C=C(C)C(=O)O,outcome,[1],inactive
same,outcome,[2],inactive
same,outcome,[3],inactive
same,outcome,[4],inactive
same,outcome,[5],inactive
same,outcome,[6],inactive
same,outcome,[7],inactive
C=CC(=O)OCCn1c(=O)n(CCOC(=O)C=C)c(=O)n(CCOC(=O)C=C)c1=O,outcome,[1],inactive
same,outcome,[2],inactive
same,AC50,[3],0.811 µM (active)
same,AC50,[4],8.38 µM (active)
same,AC50,[5],24.3 µM (active)
same,AC50,[6],8.62 µM (active)
same,AC50,[7],8.83 µM (active)
same,outcome,[8],inactive
CCCCCCCCCCC(CO)CCCCCCCC (centres undefined),outcome,[1],inactive
same,outcome,[2],inactive
same,outcome,[3],inactive
same,outcome,[4],inactive
same,outcome,[5],inactive
same,outcome,[6],inactive
same,outcome,[9],inactive
same,outcome,[7],inactive
same,outcome,[8],inactive
same,outcome,[13],inactive
Nc1ccc(S(N)(=O)=O)cc1,outcome,[1],inactive
same,outcome,[2],inactive
same,outcome,[3],inactive
same,outcome,[4],inactive
same,outcome,[5],inactive
same,outcome,[6],inactive
same,outcome,[8],inactive
OCCN1CCNCC1,outcome,[1],inactive
same,outcome,[2],inactive
same,outcome,[3],inactive
same,outcome,[4],inactive
same,outcome,[5],inactive
same,outcome,[9],inactive
COc1ccc(Cl)cc1C,outcome,[1],inactive
same,outcome,[2],inactive
same,outcome,[3],inactive
same,outcome,[4],inactive
same,outcome,[5],inactive
same,outcome,[6],inactive
same,outcome,[8],inactive
CC(C)c1ccc(C(C)C)cc1,outcome,[1],inactive
same,outcome,[2],inactive
same,AC50,[3],162 µM (active)
same,outcome,[4],inactive
same,AC50,[5],158 µM (active)
same,AC50,[14],31.6 µM (active)
same,AC50,[15],35.3 µM (active)
same,AC50,[16],36 µM (active)
same,outcome,[6],inactive
same,AC50,[17],35.8 µM (active)
same,AC50,[18],33.8 µM (active)
same,outcome,[8],inactive
CC1=CCC(O)(C(C)C)CC1 (centres undefined),outcome,[1],inactive
same,outcome,[2],inactive
same,outcome,[3],inactive
same,outcome,[4],inactive
same,outcome,[5],inactive
same,outcome,[6],inactive
same,outcome,[9],inactive
same,outcome,[8],inactive
Cc1ncc([N+](=O)[O-])n1C,outcome,[1],inactive
same,outcome,[2],inactive
same,outcome,[3],inactive
same,outcome,[4],inactive
same,outcome,[5],inactive
same,outcome,[6],inactive
same,outcome,[9],inactive
same,outcome,[8],inactive
same,outcome,[13],inactive
CC(=O)C(=O)O,outcome,[1],inactive
same,outcome,[2],inactive
same,outcome,[3],inactive
same,outcome,[4],inactive
same,outcome,[5],inactive
same,outcome,[9],inactive
same,outcome,[10],inactive
same,outcome,[8],inactive
same,outcome,[13],inactive
CCCCCCCCC=O,outcome,[1],inactive
same,outcome,[2],inactive
same,outcome,[3],inactive
same,outcome,[4],inactive
same,outcome,[5],inactive
same,outcome,[14],inactive
same,outcome,[15],inactive
same,outcome,[16],inactive
same,AC50,[6],100 µM (active)
same,outcome,[17],inactive
same,outcome,[18],inactive
same,outcome,[13],inactive
CC(C)=CCO,outcome,[1],inactive
same,outcome,[2],inactive
same,outcome,[3],inactive
same,outcome,[4],inactive
same,outcome,[5],inactive
same,outcome,[6],inactive
same,outcome,[9],inactive
same,outcome,[7],inactive
same,outcome,[8],inactive
same,outcome,[13],inactive
CCCCCCCCCC=O,outcome,[1],inactive
same,outcome,[2],inactive
same,outcome,[3],inactive
same,outcome,[4],inactive
same,outcome,[5],inactive
same,outcome,[14],inactive
same,outcome,[15],inactive
same,outcome,[16],inactive
same,AC50,[6],29.6 µM (active)
same,outcome,[17],inactive
same,outcome,[18],inactive
same,AC50,[7],45.4 µM (active)
C=CC(C)(CCC=C(C)C)OC=O (centres undefined),outcome,[1],inactive
same,outcome,[2],inactive
same,AC50,[3],153 µM (active)
same,outcome,[4],inactive
same,outcome,[5],inactive
same,outcome,[6],inactive
same,outcome,[9],inactive
same,outcome,[7],inactive
same,outcome,[8],inactive
CC1(C)[C@@H]2CC[C@@]1(C)[C@H](O)C2,outcome,[1],inactive
same,outcome,[2],inactive
same,outcome,[3],inactive
same,outcome,[4],inactive
same,outcome,[5],inactive
same,outcome,[6],inactive
same,outcome,[9],inactive
same,outcome,[8],inactive
